Experimental data as given in ChEMBL document CHEMBL4513216, “Probing the Open Global Health Chemical Diversity Library for Multistage-Active Starting Points for Next-Generation Antimalarials” (ACS Infect Dis, 2020).
Hit rate of the full screen: of about 69,000 compounds, about 8,600 (12%) showed an effect of 50% or more. The sample as a whole holds a higher share of strong results than the screen did.

Tested on: Plasmodium berghei
Test: Screen against P. berghei liver stage (PbLuc), transformed with Luciferase, at 10uM
Assay type: functional, HepG2
Conditions: tested at 10 uM

Row | Compound | INHIBITION
1 | CCOc1ncccc1NC(=O)NC1CCN(C(=O)C2CC2)CC1 | 41.2%
2 | Cc1cc(C(=O)N2CC(O)CO2)c2ccc(C)c(C)c2n1 (configuration not stated) | 15%
3 | CNCC(=O)Nc1cccc(-c2cnc(NCCS(C)(=O)=O)nc2)c1 | 45.6%
4 | COCCN1CC[C@@H]2OC[C@H](C(=O)NCc3cccs3)C[C@@H]2C1 | 41.5%
5 | COc1ccc(NC(=O)c2ccccc2NCc2ncnn2C)cc1 | 47.4%
6 | Cc1nc(N2CCC(CN3CCCC3)CC2)c2cnn(C)c2n1 | 57.2%
7 | CCS(=O)(=O)N1CCC[C@]2(C(=O)N(C)C)CN(c3ncccn3)C[C@@H]2C1 | -47.6%
8 | COc1ccc(-c2cc(=O)n3c(n2)CCCCC3)cc1 | 1.45%
9 | CN(C)c1ccc(C(CNS(=O)(=O)c2cccs2)N2CCCC2)cc1 (configuration not stated) | 67.6%
10 | Cc1ccc2c(c1)C1(CC2)CCN(CC(=O)O)CC1 | 19.5%
11 | Cc1nn(C)cc1CN(C)C(=O)c1ccccn1 | 8.7%
12 | CCCc1nc(C)c(C(=O)NCCNc2ncccn2)s1 | 19.6%
13 | CNC(=O)Cc1ccccc1NC(=O)N[C@H]1c2ccccc2C[C@H]1O | 54.5%
14 | CCOCCCNC(=O)CCSCc1csc(C)n1 | 63.8%
15 | Cc1cc(C(=O)N2CCc3nc(N4CCCC4)nc(C)c3CC2)c(C)o1 | 67.5%
16 | Cc1nc2ccccn2c1CC(=O)N[C@@H]1CC[C@@H](N2CCOCC2)[C@@H]1O | 52%
17 | Cc1cc(C(F)(F)F)nn1C(C)C(=O)Nc1ccc(Cl)cn1 (configuration not stated) | 47.4%
18 | Cc1cc(F)ccc1CNCCn1cccn1 | 30.1%
19 | CC1(C)O[C@@](C)([C@H]2CC3(CCN(c4ncccn4)CC3)CO2)CC[C@@H]1O | 32.7%
20 | CC(Cn1cncc1-c1cnn(C2CCCCC2)c1)N1CCCCC1 (configuration not stated) | -1.9%
21 | COc1ccc(-n2cccn2)c(CN2CCC3(CCCN(C)C3=O)C2)c1 (configuration not stated) | 43.9%
22 | COc1ccc(-n2nnnc2C2(NCc3ccco3)CCCCC2)cc1 | 24.2%
23 | Cc1nc(C)c(C(=O)N2Cc3ccccc3OCC2Cn2ccnc2)s1 (configuration not stated) | 51.7%
24 | Cc1cccc(CN2CCCC2(C(N)=O)c2cnccn2)n1 (configuration not stated) | 42.4%

Row | Compound | INHIBITION
25 | CC(O)CN1CCN(C(=O)c2cc3ccccc3c(=O)[nH]2)CC1 (configuration not stated) | -3.95%
26 | Cc1ccccc1-n1cc(C2=CCN(CCn3cc[nH]c3=O)CC2)cn1 | 69.4%
27 | CCCC1COCCN1Cc1ccc(C(=O)O)cc1 (configuration not stated) | 19.8%
28 | CN(CC(=O)NCC(=O)Nc1ccc(F)cc1)Cc1cccs1 | 5.87%
29 | COC(=O)C1CCN(C(=O)Cn2ccc(-c3ccsc3)n2)CC1 | -46.4%
30 | O=C1CCC2(CCCN(C(=O)NCc3ccccc3)CC2)N1 (configuration not stated) | 8.74%
31 | COc1ccc(CC2(CO)CCN(c3cc(C#N)ccn3)CC2)cc1 | 1.74%
32 | CC(Cn1cccn1)NCc1csc(COc2ccccc2)n1 (configuration not stated) | -2.53%
33 | CN(Cc1ccccc1)C(=O)c1nc(S(C)(=O)=O)n2ccccc12 | 52%
34 | Cc1cncc(C(=O)N2Cc3ccccc3C3(CCN(C)CC3)C2)c1 | 39.2%
35 | Cn1cc(C2CCCN2Cc2csc(C(C)(C)C)n2)cn1 (configuration not stated) | 55.9%
36 | Cc1nc(C(=O)N2CCCC(c3ccc4sc(N)nc4n3)C2)co1 (configuration not stated) | 5.56%
37 | CCS(=O)(=O)N(C)C1CCN(c2cccc(F)c2C(C)=O)CC1 | -9.35%
38 | COCCN1CCO[C@@H]2CN(Cc3ccccc3OC)C[C@@H]2C1 | 2.4%
39 | CCC(=O)Nc1ccc(OCC(=O)N(C)C(C)c2ccon2)cc1 (configuration not stated) | 10.7%
40 | Cc1nc(C2CCCN2CCS(C)(=O)=O)no1 (configuration not stated) | 26.55%
41 | C[C@@H]1CN(S(C)(=O)=O)C[C@]12CCN(Cc1cccnc1)C2=O | -28.2%
42 | Cc1ncc(C(=O)NC2CCc3nccn3C2)c(C(C)C)n1 (configuration not stated) | 11.6%
43 | COc1cc(C)nc(N2CCN(C(=O)c3ccoc3C)CC2)n1 | 11.9%
44 | CC(C)n1c(=O)c2sccc2n(CC(=O)Nc2cccc(Cl)c2)c1=O | 19.3%
45 | Cc1cccc(-n2c(C)cc(C(=O)NS(C)(=O)=O)c2C)c1 | 9.14%
46 | Cc1ncsc1CN1CCn2c(COCC3CC3)cnc2C1C (configuration not stated) | 18.5%
47 | COc1cc(N2C[C@H]3CCC[C@@H](CN4CCOCC4)[C@H]3C2)ncn1 | 73%
48 | O=C(NCc1ccco1)[C@@]12CCO[C@@H]1CCN(C1CCC1)C2 | 29%

Row | Compound | INHIBITION
49 | CCC[C@H]1CN(S(=O)(=O)c2cc(C)ccc2F)C[C@@H]1N | 44.2%
50 | COCCNc1nnc(-c2cnc(C)cn2)s1 | -54.1%
51 | CC(C)(C)c1cc(=O)n2c(n1)SCC(C(=O)NCc1ccccn1)C2 (configuration not stated) | 29.1%
52 | CCc1cc(NC(=O)c2cccc(OCC(F)(F)F)n2)[nH]n1 | -20.8%
53 | CNc1nc2c(s1)C(c1c(F)cccc1Cl)CC(=O)N2 (configuration not stated) | 3.95%
54 | CS(=O)(=O)N1CC(c2ncn3ccccc23)C1 | 70.4%
55 | CN(C)C1CCN(C(=O)c2cc3c(s2)CCN3C(=O)C2CC2)CC1 | 49.1%
56 | NCC1CCN(C2CCN(c3ccc(-c4ccco4)cc3)CC2)C1 (configuration not stated) | 92.8%
57 | COc1cc(I)c(Cl)cc1C(=O)N(C)CC(C)(C)O | 29%
58 | CCc1cnc(N2CCc3ncnc(N4CCN(C)CC4)c3CC2)nc1 | 36.2%
59 | Cc1cc(C(=O)N2CCn3nc(C(=O)NC4CC4)cc3C2)nc(C)n1 | 34.2%
60 | CC1(C)CN(C(=O)Nc2cc(C(F)(F)F)c[nH]c2=O)CCO1 | 4.97%
61 | Cn1cc(CC(=O)N2CCCC(c3cc(C(F)(F)F)[nH]n3)C2)cn1 (configuration not stated) | 7.97%
62 | COc1ccc(C2(C(=O)NC3CCc4nccn4C3)CCCC2)cc1 (configuration not stated) | 24.3%
63 | CS(=O)(=O)c1ccccc1N[C@@H]1c2ccccc2C[C@@H]1O | 67.5%
64 | CCc1ncnc2c1CCN(Cc1ccc3c(c1)OCO3)CC2 | -6.39%
65 | Cc1noc(C(C)C)c1C(=O)NCCCN1CCC(C)CC1 | -12.1%
66 | CCCC(O)CN1CCC(=O)N(CC2CC2)Cc2cc3c(cc21)OCO3 (configuration not stated) | 10.9%
67 | CC(CC(=O)NCCCn1cccn1)c1cccnc1 (configuration not stated) | 15.7%
68 | O=C1CCCN1CCCNCc1cc(O)c2cccc(Cl)c2n1 | -13.4%
69 | CNCc1ccc(Oc2cncc(C)n2)cc1 | -1.84%
70 | CCCC(=O)N1CCC([C@@H]2C[C@H](C(F)(F)F)n3nc(C)cc3N2)CC1 | -29.8%
71 | Cc1cccc(CN2C[C@@H]3CN(C(=O)C4CCOC4)C[C@@H]3C2=O)c1 (some centres not stated) | 53%
72 | Cc1nc(CCNc2nc(N(C)C)nc3c2CCCC3)cc(=O)[nH]1 | 24.7%
